TDP1 inh: inhibitors of human tyrosyl-DNA phosphodiesterase TDP1 | Q9NUW8 | recombinant TDP1, AlphaScreen DNA substrate cleavage | Potency, µM (titrated, usually from 130 µM), without a hit: at the highest dose activity change, negative = inhibition, most hits filed as inhibitors | actives 0.28% (n = 350,000) | AID 485290; also: potency is read from the fitted curve at half-maximal effect; % is scaled to controls: 0 for no effect and ±100 for the full control effect; nearly all actives have a fitted effect of over 40% in size
Target sequence (Q9NUW8 whole entry, looked up): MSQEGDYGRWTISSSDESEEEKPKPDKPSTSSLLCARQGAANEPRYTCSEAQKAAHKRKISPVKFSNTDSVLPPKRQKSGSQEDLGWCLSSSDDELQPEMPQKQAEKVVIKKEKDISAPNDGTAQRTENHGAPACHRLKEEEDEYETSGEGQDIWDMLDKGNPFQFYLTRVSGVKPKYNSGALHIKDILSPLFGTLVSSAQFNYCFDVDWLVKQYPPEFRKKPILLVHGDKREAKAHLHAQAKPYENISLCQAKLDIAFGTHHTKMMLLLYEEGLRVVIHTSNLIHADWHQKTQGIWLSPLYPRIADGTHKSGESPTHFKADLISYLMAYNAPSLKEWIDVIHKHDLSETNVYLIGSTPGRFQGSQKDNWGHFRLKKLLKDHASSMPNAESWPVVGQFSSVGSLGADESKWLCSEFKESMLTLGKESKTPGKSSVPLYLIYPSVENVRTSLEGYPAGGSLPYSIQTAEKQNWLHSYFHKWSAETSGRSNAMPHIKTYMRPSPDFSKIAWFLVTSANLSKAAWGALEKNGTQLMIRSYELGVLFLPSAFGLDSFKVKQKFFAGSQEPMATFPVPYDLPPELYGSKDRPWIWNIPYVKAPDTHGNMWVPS
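Signal: AlphaScreen proximity between streptavidin donor and anti-FITC acceptor beads on intact substrate. Reaction: Tdp1 1 nM, substrate 15 nM final, 5 min RT after 15 min compound preincubation.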
DT40 TDP1 no CPT: qHTS for Inhibitors of human tyrosyl-DNA phosphodiesterase 1 (TDP1): qHTS in cells in absence of CPT; DT40 Tdp1-/- hTDP1 cells, no CPT, ATP luminescence, 48 h; Potency, µM (top dose mostly 46.2 µM), for inactives: at the highest dose activity change, negative = growth inhibition, hits mostly inhibitors; actives 15% (n = 420,000); AID 686978, 2013; also: potency is read from the fitted curve at half-maximal effect; % is scaled to controls: 0 for no effect and ±100 for the full control effect; nearly all actives have a fitted effect of over 55% in size
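Stably hTDP1-transfected Tdp1-null chicken DT40 cells were treated with library compounds minus camptothecin and grown for at least 48 hr at 37 °C, after which cellular ATP was quantified by luminescence.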
IL-1B inflam inh: blocks inflammasome-driven IL-1 beta release. THP-1 LPS/ATP IL-1B secretion, AlphaLISA, 16 h; active compounds read low. activity change, % at 57.5 µM. actives 4.7% (n = 360,000). AID 743279; in the data active = activity change below about -50%; inconclusive = mostly about -30% to -49%; also: % is scaled to controls: 0 for no effect and ±100 for the full control effect
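THP-1 cells pretreated 1 hr with compounds (up to 57.5 uM final), then stimulated with LPS (250 ng/mL final) plus ATP (1.25 mM final); secreted IL-1B measured by AlphaLISA after 16 hr, decreased signal indicating inhibition.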
TGFb SMAD3 inh: TGF-b pathway inhibition. HepG2 CAGA-GFP TGF-b/SMAD3 reporter, GFP fluorescence, 18 h; TGF-beta stimulated, 500 pg/mL final. Potency, µM (series often up to 46.1 µM), for inactives: top-dose activity, negative = inhibition, usual class: inhibitors. actives 1.2% (n = 410,000); also: potency is read from the fitted curve at half-maximal effect; % is scaled to controls: 0 for no effect and ±100 for the full control effect; nearly all actives have a fitted effect of over 65% in size
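HEPG2 CAGA-GFP, 1000 cells/well; 2 h settle, 37 C; cpd via pin tool; TGF-b 500 pg/mL final; 18 h, 37 C; GFP imaging ex488/em500-530; %Activity normalised to -TGF-b and +DMSO controls; CRC fit, curve class.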
DT40 TDP1 CPT: DT40-hTDP1 cell growth loss with CPT; chicken DT40 Tdp1-/-;hTDP1 cells + 20 nM CPT, ATP luminescence, 48 h; actives 12% (n = 420,000); Potency, µM (series often up to 46.2 µM), without a hit: top-dose activity change, negative = growth inhibition, most hits filed as inhibitors; also: potency is read from the fitted curve at half-maximal effect; % is scaled to controls: 0 for no effect and ±100 for the full control effect; nearly all actives have a fitted effect of over 55% in size
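Cell growth measured by CellTiter-Glo luminescence after a minimum 48 h, 37 C compound exposure with 20 nM CPT in Tdp1-knockout DT40 cells stably expressing hTDP1, seeded 400/well; qHTS titration format.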
HepG2 viability: counter-screen for TGF-b inhibitors: cytotoxicity in HepG2 cells. actives 0.76% (n = 410,000). AID 588856. HepG2 CAGA-GFP viability, ATP luminescence, 18 h. Potency, µM (titrated, usually from 46.1 µM), for the others: at the highest dose activity change, negative = cytotoxicity, hits mostly cytotoxic; also: potency is read from the fitted curve at half-maximal effect
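CellTiter-Glo luminescence gave cytotoxicity after 18 hours at 37 degrees C. The cells were HepG2 CAGA-GFP in 1% FBS DMEM, stimulated with 500 pg/mL TGF-beta after compound addition. %Activity was normalised to no-cell wells (complete cell-killing) and DMSO (no toxicity), and curves were fitted and classified.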
Starred values were filed as active, the others as inactive; ? = inconclusive; nt = no result given; [ ] = another dose, or the depositor's remark. Hits are enriched below; roughly 19% of the tested compounds scored in any of these assays. Unless noted, calls follow the shape of the dose curve; as a rule, active = well fitted curve in the direction sought with a large enough effect; inconclusive = small, poorly fitted or top-dose-only effect, or another doubt; inactive = no such curve, though single readings can be large; an effect the other way counts as inactive or inconclusive.

SMILES	TDP1 inh	DT40 TDP1 no CPT	IL-1B inflam inh	TGFb SMAD3 inh	DT40 TDP1 CPT	HepG2 viability
CSc1ccc(CCNC(=O)c2ccc(-n3c(C)cc4c3CCCC4)cc2)cc1	10%	18µM*	nt	?	21µM*	-44%
O=C(c1ccccc1O)N(Cc1cccs1)Cc1cccs1	-4%	nt	nt	nt	nt	nt
CSCCC(NC(=O)c1ccc([N+](=O)[O-])cc1Cl)C(=O)OCC(=O)NCCCc1ccccc1 (stereo not given)	5%	?	-20	16µM*	-20%	-45%
CN(CC(=O)Nc1ccc(F)cc1)C(=O)COc1ccc(C(=O)c2ccccc2)cc1	2%	21µM*	-18	0%	?	-27%
CCOC(=O)Cn1c(=O)c2c(nc3n2CCN3c2ccc(CC)cc2)n(C)c1=O	-3%	-19%	nt	nt	-1%	0%
Cc1ccc(SCC(=O)Nc2ccc3oc(-c4cccc(C)c4)nc3c2)cc1	-5%	15µM*	nt	0%	?	-19%
CCN(C(=O)CN1C(=O)NC(c2ccccc2)(c2ccc(C)c(C)c2)C1=O)C1CCS(=O)(=O)C1 (stereo not given)	2%	?	-1	-18%	1%	-11%
O=C(Nc1ccc(CN2CCOCC2)cc1)c1ccccc1F	8%	6%	-8	19%	-4%	-7%
Cc1ccc(-c2ccc(=O)n(CC(=O)Nc3ccc(C(C)C)cc3)n2)cc1	-2%	-28%	nt	-48%	-7%	-41%
COc1ccc(C(=O)c2cnc3cc4c(cc3c2C)OCO4)cc1	4%	?	-56*	-11%	?	-24%
O=C(C1CCC1)N1CCc2cc(S(=O)(=O)N3CCN(c4ccccn4)CC3)ccc21	7%	?	-3	0%	?	-17%
Cc1nc(N2CCN(C)CC2)c2sc(=S)n(-c3ccccc3)c2n1	8%	?	-16	21%	?	-11%
CCc1nc2ccccc2c(C(=O)OCc2nc3ccccc3c(=O)[nH]2)c1C	-2%	4.6µM*	-56*	2%	3.3µM*	9%
CC(C)c1ccc(N2C=Nc3ccc(C(C)C)cc3C2)cc1	6%	?	-97*	?	?	-62%
Cc1ccc(C)c(NC(=O)c2cc([N+](=O)[O-])cc([N+](=O)[O-])c2)c1	nt	3%	27	-10%	11%	-1%
O=C(Nc1cccnc1Cl)c1cc(-c2ccc(Cl)cc2)on1	7%	-13%	-23	10%	10%	5%
COCCCNC(=O)c1cc(Nc2ccc(OC)cc2OC)nc2ccccc12	nt	?	-5	-10%	?	-18%
Nc1c(C(=O)NCc2ccco2)c2nc3ccccc3nc2n1CCc1ccccc1F	-1%	?	-58*	?	16µM*	-87%
CCN1CCN(c2ccc(NC(=O)c3ccc4c(c3)[nH]c(=O)n4Cc3ccc(F)cc3)cc2)CC1	3%	29µM*	29	-29%	18µM*	-20%
COc1cccc(C(=O)NC2CC3CCCC(C2)N3CC(=O)Nc2ccccc2C(F)(F)F)c1 (stereo not given)	nt	16µM*	-16	?	?	-7%
O=S(=O)(N=S(N1CCCCC1)N1CCCCC1)c1ccccc1	6%	?	0	3%	9.2µM*	-23%
CC(C)C[C@@H](CN1CCC[C@@H]1CN1C(=S)NC[C@@H]1Cc1ccccc1)N1C[C@H](Cc2ccc(O)cc2)N(CCc2ccccc2)C1=S	nt	18µM*	0	?	?	-24%
COc1ccc(-c2nc3ccccc3n3c(-c4ccc(OC)cc4)c4c(=O)n(C)c(=O)n(C)c4c23)cc1	0%	?	nt	-11%	?	6%
CC(=O)c1c(C)[nH]c(C(=O)CN2CCN(S(=O)(=O)c3ccccc3)CC2)c1C	2%	?	23	-5%	?	-10%
CCCCOc1ccc(S(=O)(=O)Nc2cccc(-c3ccc(N4CCOCC4)nn3)c2)cc1	5%	?	nt	?	21µM*	-4%
SMILES	TDP1 inh	DT40 TDP1 no CPT	IL-1B inflam inh	TGFb SMAD3 inh	DT40 TDP1 CPT	HepG2 viability
COc1ccc(-n2[nH]c3c4c(ncc3c2=O)CCCCC4)cc1	10%	nt	nt	nt	nt	nt
Cc1[nH]c2ccccc2c1/C=N/Nc1nc(Nc2ccccc2)nc(N2CCOCC2)n1	10%	6.5µM*	-80*	-4%	8.2µM*	-32%
O=C(N1CCN(c2ccc(F)cc2)CC1)C1(c2cccs2)CCOCC1	3%	?	-13	-8%	-22%	-1%
Cc1csc(NC(C)c2nc3cc(Cl)c(N4CCCCC4)cc3n2CCOCCO)n1 (stereo not given)	nt	?	-19	-10%	?	-25%
CCOC(=O)C(=O)/C(C#N)=C/Nc1ccccc1	4%	-9%	5	-6%	4%	5%
CCC(=O)Nc1ccc(C)cc1-c1nc2ccccc2n(C(C)C(=O)Nc2ccccc2CC)c1=O (stereo not given)	9%	21µM*	nt	?	18µM*	-27%
COc1ccccc1N(C(=O)c1snc(C(N)=O)c1N)C(C(=O)NC1CCCC1)c1ccco1 (stereo not given)	4%	-17%	-8	?	?	-22%
O=C(Nc1nc(-c2ccc(Br)cc2)ns1)c1ccc(F)cc1	1%	18µM*	nt	-22%	?	-16%
CCOc1ccccc1NC(=O)/C(C#N)=C/c1c(C)nn(-c2ccccc2)c1Cl	3%	?	-51*	23%	?	11%
O=C(CNC(=O)[C@@H]1Cc2ccccc2CN1)NCc1ccco1	4%	10%	-6	-5%	-4%	6%
Cc1ccc(NC(=O)c2sc3ccccc3c2Cl)cc1	-3%[12.3 µM]	-3%	nt	-9%	-23%	-13%
O=C(CNC(=S)N(CCCN1CCOCC1)Cc1cccs1)NC1CCCCC1	0%	-6%	7	1%	-11%	-24%
CCCOc1ccccc1C(=O)N1CCCCC1CCN1CCCCC1 (stereo not given)	0%	-5%	nt	4%	-5%	5%
COc1ccc(N=C2NC(=O)/C(=C\C=C\c3ccco3)S2)cc1	3%	?	-63*	2%	?	-4%
COc1ccc(-c2ccc(OC)c([C@H]3[C@H]4C=CC[C@@H](C)[C@@H]4C(=O)N3Cc3ccccc3)c2)cc1	2%	15µM*	41	-26%	15µM*	-17%
O=C(N1CCN(c2cccc(Cl)c2)CC1)C1(c2cccs2)CCOCC1	5%	21µM*	?	-14%	23µM*	-43%

Screening results: PubChem BioAssay, National Center for Advancing Translational Sciences (NCATS)
